Sampled rows, rich in hits. Any-hit rate of the full collection: about 8.7%.
BAZ2B block: blocks human BAZ2B; 360,000 tested, 4.4% active; Potency, µM (top dose mostly 114 µM), without a hit: at the top dose activity change, negative = inhibition, usual class: inhibitors; AlphaScreen BAZ2B-H3K14Ac peptide displacement; Q9UIF8; note: % is set by controls: 0 for no effect and ±100 for the full control effect; nearly all actives have a fitted effect of over 60% in size
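Compounds, titrated to a top concentration of 110 uM, were incubated 30 min at room temperature with preformed BAZ2B/acetyl-K14 H3 peptide complex (50 nM each). Proximity signal was measured by AlphaScreen after 20 min with beads.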
HP1b chromo inh: inhibitors of HP1-beta chromodomain binding to methylated histone tails; P83916; AID 540317; AlphaScreen HP1-beta / biotin-H3K9me3 peptide binding; 390,000 tested, 0.56% active; Potency, µM (highest dose often 114 µM), for the others: at the highest dose activity change, negative = inhibition, most hits filed as inhibitors; note: nearly all actives have a fitted effect of over 70% in size
Target sequence (P83916 whole entry, looked up): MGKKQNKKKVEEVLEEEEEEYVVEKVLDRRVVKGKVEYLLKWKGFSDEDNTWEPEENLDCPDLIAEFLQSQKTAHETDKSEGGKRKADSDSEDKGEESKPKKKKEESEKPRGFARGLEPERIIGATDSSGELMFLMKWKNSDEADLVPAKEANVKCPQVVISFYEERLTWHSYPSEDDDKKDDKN
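AlphaScreen: HP1-beta (50 nM) preformed 30 min with biotin-H3(1-18)K9me3 peptide (50 nM) in PBS pH 7.4, 0.01% Tween-20. Compound added for 30 min at RT, then streptavidin donor/nickel chelate acceptor beads (10 ug/mL) for 30 min.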
Sfp inh: Sfp phosphopantetheinyl transferase inhibition; Q9F4F7; Biochemical Sfp PPTase activity, qHTS; Potency, µM, inactives show largest response in the series, negative = inhibition, actives largely listed as inhibitors; 310,000 tested, 3.5% active; AID 1490;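 note: the enzyme is Sfp with the accession as filed and its product quenches rhodamine fluorescence; 0% = enzyme reaction without inhibitor and -100% = no enzyme wells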
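Sfp 15 nM + cpd, 15 min RT; start w/ rhodamine-CoA 5 uM, BHQ-2-YbbR 12.5 uM (final); 50 mM Hepes pH 7.6, 10 mM MgCl2, 0.01% NP-40, 0.01% BSA; read 525/598 nm at 0 and 30 min.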
G9a block: blocks human histone lysine methyltransferase G9a; Q96KQ7; G9a H3K9 monomethylation, AlphaScreen, 2 h; Potency, µM (highest dose often 102 µM), for inactives: at the highest dose activity, negative = inhibition, hits mostly inhibitors; 350,000 tested, 8.8% active; note: % is set by controls: 0 for no effect and ±100 for the full control effect; nearly all actives have a fitted effect of over 75% in size
Target sequence (Q96KQ7 913-1193 limits assumed): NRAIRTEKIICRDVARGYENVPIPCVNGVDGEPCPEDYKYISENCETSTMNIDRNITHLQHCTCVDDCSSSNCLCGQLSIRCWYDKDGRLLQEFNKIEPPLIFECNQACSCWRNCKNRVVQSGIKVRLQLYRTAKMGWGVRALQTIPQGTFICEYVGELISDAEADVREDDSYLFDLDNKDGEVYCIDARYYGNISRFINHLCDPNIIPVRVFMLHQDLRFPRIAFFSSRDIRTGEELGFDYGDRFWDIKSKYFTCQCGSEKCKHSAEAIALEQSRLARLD
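G9a (20 nM) preincubated 15 min RT with compounds, then 500 nM biotinylated H3K9 peptide and 20 uM SAM added; 2 h RT reaction. Monomethyl-H3K9 product detected by AlphaScreen with anti-H3K9me1 antibody, streptavidin donor and anti-rabbit IgG acceptor beads.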
ALOX12 inh: inhibitors of human 12S-lipoxygenase ALOX12. 580,000 tested, 1.1% active. purified 12hLO, xylenol orange hydroperoxide absorbance. Potency, µM (top dose mostly 108 µM), without a hit: at the highest dose activity change, negative = inhibition, actives largely listed as inhibitors; note: % is set by controls: 0 for no effect and ±100 for the full control effect
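Purified human 12hLO (150 nM final) in 25 mM Hepes, 0.01% Triton X-100, pH 7.0 was preincubated 15 min at room temperature with compound. Then 40 uM arachidonic acid was added, 30 min. Hydroperoxide was read by Fe-XO absorbance ratio 573/405 nm.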
JMJD2A Tudor inh: inhibitors of human JMJD2A Tudor domain | AlphaScreen JMJD2A-Tudor / H3K4me3 peptide binding | 390,000 tested, 4.4% active | O75164 | Potency, µM (doses to about 114 µM), inactives show at the top dose activity change, negative = inhibition, usual class: inhibitors | AID 504339; note: % is set by controls: 0 for no effect and ±100 for the full control effect; nearly all actives have a fitted effect of over 50% in size
The depositor's hits bear a star; ? = inconclusive; . = not tested or not shown; ! = a repeat was not active; [ ] = another dose, or the depositor's remark. Calls come from the whole dose curve; as a rule, active = well fitted curve in the direction sought with a large enough effect; inconclusive = small, poorly fitted or top-dose-only effect, or another doubt; inactive = no such curve, though single readings can be large; an effect the other way counts as inactive or inconclusive. Potency is the fitted concentration of half-maximal effect.

SMILES | BAZ2B block | HP1b chromo inh | Sfp inh | G9a block | ALOX12 inh | JMJD2A Tudor inh
CN(Cc1ccc(Cl)cc1Cl)C(=O)CN1C(=O)NC2(CCCC2)C1=O | -2% | 39% | . | 35µM* | -9% | -2%
O=C(O)c1cccc(-c2ccc(/C=N/NC(=O)C3COc4ccccc4O3)o2)c1 (stereo unspecified) | ? | 8% | 28µM* | 40µM* | 3% | -16%
Cc1cccc(N2CCN(CC(=O)NCC3CCCCC3)CC2)c1C | 50µM* | ? | -24% | 28µM* | 0.89µM* | 5µM*
Cc1ccc(C(=O)Cn2cnc3c2c(=O)n(C)c(=O)n3C)cc1C | . | . | . | . | -37% | .
Cc1cc(-c2ccccc2)nc(SCC(=O)c2cccc([N+](=O)[O-])c2)n1 | ? | 0% | 17% | -9% | 22% | -36%
COc1ccc(-c2onc3ccc(Cl)cc23)cc1 | 7% | 42% | 50µM* | ? | ? | 15%
COc1cc([N+](=O)[O-])ccc1NC(=O)NNC(=O)CCc1ccccc1 | -20% | 22% | 7% | -4% | 0% | -26%
Cc1cccn2cc(CSc3nnc(Nc4ccc(C(C)C)cc4)s3)nc12 | -37% | 14% | -2% | 40µM* | 2% | -29%
CC(=O)OCCNc1cc(Sc2nc3ccccc3[nH]2)c2nonc2c1[N+](=O)[O-] | ? | ? | 1.6µM* | 4µM* | ? | 56µM*
CC(C)C(=O)NNc1ccccc1 | 5% | 28% | -2% | -5%[59 µM] | -2% | -5%
Cc1cc(C)cc(C(=O)NC(=S)Nc2ccc3c(c2)OCCO3)c1 | ? | ? | 9% | 25µM* | 6.3µM* | ?
O=C(NC1CC1)c1nc(-c2ccc(Cl)cc2Cl)c2ccccn12 | . | . | . | . | -5% | .
Cc1cc(Br)ccc1OCCCCN1CCCCC1 | 50µM* | ? | 45µM* | ? | ? | 1.6µM*
Cc1ccc(S(=O)(=O)NN2C(=O)/C(=C/c3cccs3)SC2=S)cc1 | ? | -14% | 79µM* | 20µM* | ? | ?
COc1ccc(Cc2nc3c4c(ncn3n2)Oc2cc(O)ccc2C4c2ccc(OC)cc2)cc1 (stereo unspecified) | . | . | . | . | 16% | .
Cc1[nH]c2ccccc2c1C(=O)COC(=O)C1CC(=O)N(Cc2ccco2)C1 (stereo unspecified) | -38% | 5% | -9% | ? | -2% | -27%
O=C(NN1C(=O)/C(=C/C=C/c2ccccc2)SC1=S)c1ccncc1 | -33% | -16% | -29% | 45µM* | ? | -35%
Cc1ccc2nc(C3CCN(Cc4ccc(C#N)cc4)CC3)[nH]c(=O)c2c1 | . | . | . | . | -12% | .
O=C(COc1cccc2c1CCN(Cc1ccc(Br)cc1)C2=O)N1CCOCC1 | -17% | 30% | -3% | 2% | -5% | -11%
CN1CCN(C2=Cc3ccccc3Sc3cc(F)c(F)cc32)CC1 | 45µM* | ? | 79µM* | ? | 0%[57.4 µM] | ?
O=C1N(c2ccccc2)c2ccccc2C12CCN(CC1CCCCC1)C2 (stereo unspecified) | . | . | . | . | 3%[6.33 µM] | .
O=C(CSc1ncnc2c1nnn2Cc1ccccc1)NC1CCCC1 | -3% | -14% | -1% | 1% | 57% | -30%
Cn1nc(C(=O)N2CCN(c3ccccc3)CC2)c2ccccc2c1=O | . | . | . | . | 33% | .
O=[N+]([O-])c1ccc(/C([O-])=C(/C(=S)Nc2ccccc2F)[n+]2ccccc2)cc1 | -35% | -6%[57 µM] | -16% | 50µM* | -24% | -26%
Cn1nc(C(=O)NN2C(=O)NC3(CCCCC3)C2=O)c2ccccc2c1=O | . | . | . | . | -22% | .
SMILES | BAZ2B block | HP1b chromo inh | Sfp inh | G9a block | ALOX12 inh | JMJD2A Tudor inh
O=C(c1ccccc1F)N1CCn2c(nn(-c3ccc(F)cc3F)c2=O)C1 | . | . | . | . | 19% | .
CC(=C\c1ccco1)/C=C1/SC(=S)N(CC(=O)O)C1=O | 50µM* | -1% | 28µM* | 40µM* | ? | -28%
Cc1cccc(/C=N/n2c(-c3ccccc3)n[nH]c2=S)c1O | ? | 50µM* | 79µM* | 1.3µM* | 4.5µM* | 22µM*
O=C(NC(=S)NNC(=O)c1ccccc1[N+](=O)[O-])c1ccccc1 | -3% | ? | 35µM* | 2.5µM* | ? | 28µM*
CNC(=O)/C(C#N)=C\c1ccc(CNS(=O)(=O)c2ccc(Cl)cc2)o1 | ? | -7% | 0% | ? | 45µM* | -17%[11.4 µM]
Cc1cc(F)ccc1-n1c(SCC(=O)NC2CCCC2)nc2ccsc2c1=O | . | . | . | . | -20% | .
Cc1cc(NC(=O)CSc2nnc3ccc(-c4ccc(F)cc4)nn23)no1 | -7% | -1% | . | 50µM* | 14% | -15%
COc1cc(C(=O)NC2CCN(c3cc(-c4ccccc4)[nH]n3)C2)cc(OC)c1OC (stereo unspecified) | . | . | . | . | -25% | .
C=CCSc1nnc(NC(=O)C2=COCCO2)s1 | -6% | 33% | . | 35µM* | -11% | -12%
CCOC(=O)c1c(C)[nH]c(C)c1C(=O)COC(=O)CCOc1ccccc1OC | -32% | -23% | -5% | ? | -10% | 79µM*
Cc1cc(C(=O)COC(=O)/C=C/c2cccc(Br)c2)c(C)n1C | ? | ? | . | 45µM* | -10% | -27%
O=C(N(c1ccccn1)c1ccccn1)C12CC3CC(CC(C3)C1)C2 | 1% | 10% | 8% | 79µM* | ? | -16%
C=CCCC(=O)Nc1nc(C)c(-c2csc(Nc3cc(Cl)ccc3OC)n2)s1 | ? | 3% | -29% | ? | -25% | ?
CC(=O)Nc1cccc(C(=O)N/N=C/c2cccnc2)c1 | -3% | -11% | 16% | 41% | 4% | 45µM*
O=S(=O)(c1cccc2cnccc12)N1CCCNCC1 | 4% | 5% | -6% | ? | ? | 89µM*
Cc1ccc(/C(O)=C2\C(=O)C(=O)N(C)C2c2ccccc2[N+](=O)[O-])cc1 (stereo unspecified) | 0% | 14% | -13% | 2%[0.501 µM] | -23% | -16%
COc1ccc(CCNc2oc(COc3cccc(C)c3)nc2C#N)cc1OC | ? | ? | . | 14µM* | ? | ?
CN(O)/C=C1\C(=O)Nc2ccccc21 | -6% | -9% | 50µM* | 50µM* | ? | -28%
O=C(CSc1nnc(-c2ccncc2)n1-c1ccc(Cl)cc1)NCc1ccc2c(c1)OCO2 | . | . | . | . | -1% | .
Cc1cc(NC(=O)c2cc(-c3ccc[nH]3)n[nH]2)ccc1F | . | . | . | . | -16% | .
CCOC(=O)/C(=N\Nc1cccc(Cl)c1)Sc1nnc(-c2ccc(OC)cc2)n1C | -9% | 25% | -4% | 8.9µM* | ? | -15%
O=C(CN(CC1CCCO1)S(=O)(=O)c1ccc(S(=O)(=O)NCC2CCCO2)cc1)Nc1ccccc1 (stereo unspecified) | -24% | 14% | 11% | 5%[59 µM] | 15% | -3%
O=C(NN=C1CCCCC1)c1sc2ccccc2c1Cl | . | . | . | . | 45% | .
CCOC(=O)C1CCN(Cc2ccc(F)c(Br)c2)CC1 | 50µM* | -50% | -7% | ? | ? | 3.2µM*
CC(=O)N1CC=C2C(C#N)=C(N)C(C#N)(C#N)C(C)C2C1 (stereo unspecified) | -7% | 46% | -5% | ? | 0% | -12%
O=C(COc1ccccc1Cl)NCc1ccco1 | 1% | 12% | 7% | -12% | 0% | -6%
CCOC(=O)CSc1nc(N2CCCCC2)c2c(c1C#N)CCCC2 | . | . | . | . | 5% | .

High-throughput results deposited in PubChem BioAssay by National Center for Advancing Translational Sciences (NCATS).
